High-throughput results (PubChem BioAssay)
GPR151 ag – activators of human GPR151; Q8TDV0; PathHunter beta-arrestin GPR151 cells, luminescence; activation, % at 11.2 µM; 650,000 tested, 1% active; AID 1508602; in the data active = activation above about 4.9%;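 also: 0% = median of compound wells and 100% = cells with positive control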
FBW7 activator – human FBW7 E3 ligase activation, primary screen; Q969H0; AlphaScreen FBW7–phospho-cyclin E peptide binding, activator screen; normalized activity (activation), % at 26.1 µM; 650,000 tested, 0.13% active; AID 1259310; in the data active = normalized activity above about 1.9%;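 also: purified mutant Fbw7 with reduced substrate affinity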
MITF inh – human MITF inhibition, primary screen. inhibition, % at 2.6 µM. AlphaScreen MITF homodimerization, bead proximity signal. O75030. 650,000 tested, 0.91% active; in the data active = inhibition above about 50%;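 also: 0% = vehicle wells with protein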
TEAD-YAP inh – TEAD-YAP interaction inhibition | inhibition, % at 9.12 µM | HEK-TIYL cells, TEAD-Gal4/YAP UAS-luciferase luminescence | AID 1259422 | 640,000 tested, 1.4% active; in the data active = inhibition above about 32%;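 also: 0% = median of test compound wells and 100% = reference inhibitor wells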
* hit, by the source's call; . = no result shown. The list is not random: actives were taken first. Their share in the collection is about 3.5%.

SMILES	GPR151 ag	FBW7 activator	MITF inh	TEAD-YAP inh
Cc1cccc(-n2ncc3c(Nc4c(C)cc(C)cc4C)ncnc32)c1	1	0	7	57*
CCCCCCc1c(O)nc(SCCN(CCC)CCC)n(-c2ccccc2)c1=O	2	0	-8	2
COc1ccc(-c2nsc3c(N4CCCC4)ncnc23)cc1	1	0	-16	65*
COc1cc(C)c(S(=O)(=O)N2CCc3ccccc32)cc1C	0	0	13	50*
CCn1cnc2c(Nc3ccc(F)cc3)ncnc21	-10	1	14	34*
CCCCC(=O)NCCNc1nc(C)nc2sc3c(c12)CCCC3	1	0	10	33*
Cc1sc(NC(=O)COc2ccc(Cl)cc2)c(C(N)=O)c1C	1	0	3	-20
CCOc1cccc2c1OC(c1ccc(OC)cc1)N1N=C(c3ccc(C)o3)CC21 (configuration not stated)	-2	0	-4	-12
COc1ccc(/C=N/NC(=O)c2n[nH]c3c2CCCC3)cc1OC	2	0	-3	26
CCOC(=O)C1CCN(C(=O)COCC(=O)N2CCC(C(=O)OCC)CC2)CC1	2	0	4	-4
CC12CCC(C(=O)Nc3ccc4c(c3)OCCO4)(CC1=O)C2(C)C (configuration not stated)	0	0	2	62*
CC(=O)c1cc2c(cc1NS(=O)(=O)c1ccccc1)OCO2	-1	0	5	-3
Fc1ccc(Nc2ccn3ncc(-c4cccs4)c3n2)cc1Cl	3	0	16	5
COc1ccccc1NC(=O)Cn1c(C)cc(=O)c2ccccc21	-1	0	-2	64*
Nc1ccc(C(=O)N/N=C2\CCCc3ccccc32)cc1	1	0	-6	-19
NC(=O)c1ccc(-c2nc(NCc3cccnc3)c3ncn(Cc4ccc(C(F)(F)F)cc4)c3n2)cc1	-1	1	-4	46*
COc1ccc(CCn2c(C)cc(C(=O)CCl)c2C)cc1	1	0	16	40*
Cn1ncc2c1/C(=C/c1ccc(Cl)cc1)CC2	-10	0	8	55*
C=CCNC(=O)/C(C#N)=C/C=C/c1ccccc1	-1	0	-4	-7
O=C(NCCc1ccncc1)c1cc(-c2ccc(F)cc2)n[nH]1	-1	0	7	-29
O=C(CSc1nc2[nH]ncc2c(=O)n1-c1ccccc1)Nc1ccc(C(F)(F)F)cc1	0	0	-14	25
CCN1CCN(CC(=O)c2cc(C)n(-c3ccc(F)cc3)c2C)CC1	1	0	80*	-6
CC(C)C(=O)Nc1ccc(NC(=O)c2ccco2)nc1	-2	0	18	74*
N#Cc1ccc(NC(=O)c2cc([N+](=O)[O-])ccc2Sc2nnnn2-c2ccccc2)cc1	3	0	-6	-8
Cc1cccc(N=C(NN)c2ccc3ccccc3n2)c1	-2	0	10	66*
SMILES	GPR151 ag	FBW7 activator	MITF inh	TEAD-YAP inh
Cc1cc(C)c(NC(=O)CC2Sc3ccccc3NC2=O)c(Cl)c1 (configuration not stated)	1	0	8	37*
Cc1ccc2oc(C(=O)Nc3ccccc3C)cc(=O)c2c1	0	0	5	-26
Cc1ccccc1-n1c(SCC(=O)Nc2ccc(C(F)(F)F)cc2)nc2[nH]ncc2c1=O	1	1	5	37*
O=S(=O)(c1ccc2oc3ccccc3c2c1)N1CCCc2ccccc21	-1	0	-4	59*
Cc1ccc(C)c(NC(=O)CSc2ccc3nnc(-c4cccnc4)n3n2)c1	0	0	11	0
Fc1ccc(CSc2nn3cnnc3s2)cc1	-1	1	8	58*
O=C(CCl)Nc1ccc(OC(F)(F)F)cc1	0	0	6	34*
Cc1ccc(/C=C/C(=O)C2C(=O)c3ccccc3C2=O)cc1	0	0	-25	41*
COc1ccc(/C=N/NC(=O)c2[nH]nc3c2CCc2ccccc2-3)cc1OC	-2	0	12	46*
Cc1nc(N2CCCC2)c2ccsc2n1	1	0	3	-4
CC1CCN(C(=O)C2CCN(Cc3cc(Cl)ccc3O)CC2)CC1	0	0	20	13
COc1cc(C(=O)NN=C2CCN(Cc3ccccc3)CC2)cc(OC)c1OC	-1	1	20	70*
O=c1oc2c(ccc3c(O)cccc32)c2c1CCCC2	-2	1	13	45*
C#CCN1C(=O)C(=O)c2cc(Br)ccc21	1	1	14	53*
CCc1ccc(NC(=O)N2CCN(c3ccc(Nc4cc(C)ccn4)nn3)CC2)cc1	0	-1	15	-29
COc1ccc(C(=O)CC2OC(=O)c3c2ccc(OC)c3OC)c(OC)c1 (configuration not stated)	-1	0	16	10
